{"source": "PubChem BioAssay AID1347131", "about": "(National Center for Advancing Translational Sciences (NCATS), 2019)", "note": "About 2,000 (0.49%) of roughly 410,000 compounds were called active. A call without a number means that no potency is given here. Another 8% or so got no clear call; they are omitted. The sample holds actives, similar compounds and a random draw of the others, so the mix is not that of the screen. Calls follow the shape of the full dose curve; tested in HEK293 reporter line. Potency is read from the fitted curve at half-maximal effect."}
{"test": "qHTS Assay for Foot and Mouth Disease Virus Antivirals: Primary Screen against the MLPCN compound library; also: nearly all actives have a fitted effect of over 55% in size", "conditions": "FMDV antiviral cell-based qHTS; series mostly up to 57.9 µM"}
{"smiles": "Cc1nn2cnnc2c(C)c1Cc1ccc(Cl)cc1", "Potency": "inactive"}
{"smiles": "O=C(c1cc2ccc3cccnc3c2[nH]1)N1CCCCC1", "Potency": "14.1 µM (active)"}
{"smiles": "CC(C)CC(=O)Nc1nnc(SCC(=O)Nc2ccc(F)cc2)s1", "Potency": "inactive"}
{"smiles": "COc1cc(OC)cc(C(=O)Nc2nnc(SCC(=O)NCc3ccco3)s2)c1", "Potency": "inactive"}
{"smiles": "O=C(COc1ccc(F)cc1)Nc1ccc2nc(SCC(=O)N3CCc4ccccc43)sc2c1", "Potency": "inactive"}
{"smiles": "C=CCN(c1ccc(C(=O)Nc2cccc(C)c2)cc1)S(C)(=O)=O", "Potency": "inactive"}
{"smiles": "Cc1ccc(S(=O)(=O)N(C)CCCC(=O)Nc2ccncc2)cc1", "Potency": "inactive"}
{"smiles": "COc1cc(/C=C(\\C#N)c2ccccn2)ccc1OCC(=O)Nc1cccc(C(F)(F)F)c1", "Potency": "inactive"}
{"smiles": "Cc1cccc(N2CCN(C(=O)CCS(=O)(=O)c3ccc4c(c3)oc(=O)n4C)CC2)c1C", "Potency": "inactive"}
{"smiles": "Cc1ccccc1CS(=O)(=O)c1cn(CC(=O)N2CCC(C)CC2)c2ccccc12", "Potency": "inactive"}
{"smiles": "CC(=O)N1CCN(c2ccc(NC(=O)c3cccc(F)c3)cc2)CC1", "Potency": "inactive"}
{"smiles": "COc1ccccc1OCC(=O)Nc1cc(S(=O)(=O)N2CCCCC2)ccc1N1CCCCC1", "Potency": "inactive"}
{"smiles": "Cc1cccc(-n2nnnc2SCC(=O)NCC2CCCO2)c1", "note": "(stereo unspecified)", "Potency": "inactive"}
{"smiles": "COc1cccc(/C=N/NC(=O)c2nc(-c3ccccc3)cc(-c3ccccc3)n2)c1", "Potency": "inactive"}
{"smiles": "C/C(N)=C(/C#N)C(=O)CSc1nc2scc(-c3ccc(F)cc3)c2c(=O)n1C", "Potency": "inactive"}
{"smiles": "O=C(CCCCn1c(=O)c2ccccc2n(CC(=O)Nc2cccc(F)c2)c1=O)NCc1ccccc1Cl", "Potency": "inactive"}
{"smiles": "O=C(N/N=C/c1cccc([N+](=O)[O-])c1)c1ccc(CN2CCOCC2)cc1", "Potency": "inactive"}
{"smiles": "Cc1ccc(C(=O)COC(=O)c2cccc(NC(=O)c3ccc([N+](=O)[O-])cc3[N+](=O)[O-])c2)cc1", "Potency": "20 µM (active)"}
{"smiles": "CCCCn1c(N)c(N(CCC(C)C)C(=O)c2ccc3c(c2)OCO3)c(=O)[nH]c1=O", "Potency": "inactive"}
{"smiles": "Cc1onc(-c2ccc3c(c2)OCO3)c1-c1ccc2[nH]ccc2c1", "Potency": "inactive"}
{"smiles": "COc1cc(/C=C(\\C#N)c2nc3ccccc3[nH]2)cc(Cl)c1OCc1ccccc1Cl", "Potency": "inactive"}
{"smiles": "O=C(CSc1nnc(NC(=O)c2ccc3c(c2)OCO3)s1)NCc1ccco1", "Potency": "17.8 µM (active)"}
{"smiles": "CN(C)c1ccc(/C=C/c2ccc3ccccc3n2)cc1", "Potency": "inactive"}
{"smiles": "CCOc1cccc(C(=O)Nc2nnc(-c3ccco3)s2)c1", "Potency": "11.2 µM (active)"}
{"smiles": "Clc1ccc(-c2cn3cc(Br)ccc3n2)cc1Cl", "Potency": "14.1 µM (active)"}
{"smiles": "Cc1nn2cc(-c3ccc(OC(C)C)cc3)nc2s1", "Potency": "14.1 µM (active)"}
{"smiles": "Cn1c2ccccc2c(=O)c2ccc(C#CC3(O)CCCCC3)cc21", "Potency": "17.8 µM (active)"}
{"smiles": "Cc1cccc(C(=O)n2c(=S)nc3cc(C)ccn32)c1", "Potency": "11.2 µM (active)"}
{"smiles": "O=c1c2ccccc2sc2ccc(C#CC3(O)CCCCC3)cc12", "Potency": "inactive"}
{"smiles": "Cc1ccc(S(=O)(=O)N(C)C)cc1NC(=O)COc1cccc(-n2cnnn2)c1", "Potency": "inactive"}
{"smiles": "O=C(CSc1nc2ccccc2c(=O)n1Cc1ccco1)c1ccc(F)cc1", "Potency": "inactive"}
{"smiles": "CSc1nc2ccccc2n1C(=O)NC1CCCCC1", "Potency": "inactive"}
{"smiles": "O=C(O)C1C2C=CC(C2)C1C(=O)Nc1ccc2c(c1)OCCO2", "note": "(stereo unspecified)", "Potency": "inactive"}
{"smiles": "COc1ccc(-c2cc(-c3ccccc3O)[nH]n2)cc1", "Potency": "inactive"}
{"smiles": "N#CC1=C(N)Nc2nc3ccccc3n2C1c1ccc(F)cc1", "note": "(stereo unspecified)", "Potency": "inactive"}
{"smiles": "O=C(CSc1nc2ccccc2[nH]1)c1ccc(Cl)s1", "Potency": "inactive"}
{"smiles": "Cc1cc(C)cc(NC(=O)c2ccc3c(c2)nnn3C2CCCC2)c1", "Potency": "inactive"}
{"smiles": "COc1cccc(-n2cnc3scc(-c4cccs4)c3c2=O)c1", "Potency": "inactive"}
{"smiles": "Cc1ccc(C(=O)OCC(=O)Nc2ccc(C)c(S(=O)(=O)N3CCCCC3)c2)c(O)c1", "Potency": "inactive"}
{"smiles": "COc1ccc(/C=N/Nc2ccc(C(=O)O)cc2)cc1Br", "Potency": "inactive"}
{"smiles": "O=S(=O)(c1cccs1)N1CCN(CCc2ccccc2)CC1", "Potency": "inactive"}
{"smiles": "COc1ccc(-c2nsc3c(N4CCCC4)ncnc23)cc1", "Potency": "22.4 µM (active)"}
{"smiles": "CC1(c2nnc(-c3ccncc3)o2)CC(c2ccc([N+](=O)[O-])cc2)=NO1", "note": "(stereo unspecified)", "Potency": "inactive"}
{"smiles": "O=C(CSc1nc(=O)n(CCN2CCOCC2)c2c1CCC2)Nc1ccc(OC(F)(F)F)cc1", "Potency": "inactive"}
{"smiles": "O=C(Nc1nc2ccccc2[nH]1)c1ccc(Cl)cc1", "Potency": "12.6 µM (active)"}
{"smiles": "CC(C)(C)c1ccc(C(=O)Nc2nnc(SCC(=O)NCC3CCCO3)s2)cc1", "note": "(stereo unspecified)", "Potency": "14.1 µM (active)"}
{"smiles": "CC1(Cc2ccc(C(F)(F)F)o2)C(=O)Nc2cc(-c3ccc(F)cc3F)ccc21", "note": "(stereo unspecified)", "Potency": "inactive"}
{"smiles": "CC(=O)NC12CC3CC(C1)CC(C(=O)Oc1ccc(N(C)S(=O)(=O)c4cc(C)ccc4C)cc1)(C3)C2", "Potency": "inactive"}
{"smiles": "Cc1nc2c(-c3ccc(F)cc3)c(C)nn2c(C)c1CCC(=O)Nc1ccccc1", "Potency": "inactive"}
{"smiles": "CCc1c(C)c2ccc(O)c(CN3CCN(c4ccccc4)CC3)c2oc1=O", "Potency": "inactive"}
{"smiles": "CC(C)c1ccc(/C=N/Nc2ccc(C(=O)O)cc2)cc1", "Potency": "inactive"}
{"smiles": "Cn1c(=O)cc(SCC(=O)N2CCN(c3ccccc3)CC2)c2ccccc21", "Potency": "inactive"}
{"smiles": "COc1ccc(CNC(=O)Cn2c(=O)nc(-c3ccccc3)c3ccccc32)cc1OC", "Potency": "20 µM (active)"}
{"smiles": "COc1ccc(N2CCN(C(=O)CN3CCSc4ccccc43)CC2)cc1", "Potency": "inactive"}
{"smiles": "CCN(CC)CCN(C(=O)c1ccc2c(c1)CCCC2)c1nc2ccc(C)cc2s1", "Potency": "inactive"}
{"smiles": "CCOC(=O)c1nc2ccccc2s1", "Potency": "inactive"}
{"smiles": "O=C(COc1ccc(Oc2ccccc2)cc1)NCc1cn2ccccc2n1", "Potency": "inactive"}
{"smiles": "CCOc1ccc(CNC(=O)CCCn2ccc3cc(S(=O)(=O)N4CCCC4)ccc32)cc1", "Potency": "inactive"}
{"smiles": "CCOc1ccc(-c2ccc(/C=C3/C(=N)N4C=CSC4=NC3=O)o2)c([N+](=O)[O-])c1", "Potency": "inactive"}
{"smiles": "Cc1oc(-c2ccccc2F)nc1CS(=O)(=O)CC(=O)NC1CCCC(C)C1C", "note": "(stereo unspecified)", "Potency": "inactive"}
{"smiles": "CC(C)Oc1ccc(CNC(=O)c2cccc(NC(=O)N3CCSc4ncccc43)c2)cc1", "Potency": "20 µM (active)"}
{"smiles": "c1ccc(-c2nc3ccccn3c2-c2ccccc2)cc1", "Potency": "inactive"}
{"smiles": "COc1ccc2[nH]cc(CCNc3ccnc(-c4c(C)noc4C)n3)c2c1", "Potency": "inactive"}
{"smiles": "CCN(CC)CCNC(=O)COc1ccc(OC)cc1", "Potency": "inactive"}
{"smiles": "CCOc1ccccc1C(=O)NC(C(=O)N(C)Cc1ccc2c(c1)OCO2)C(C)C", "note": "(stereo unspecified)", "Potency": "inactive"}
{"smiles": "CC1CC(=O)N(c2ccc(NCCc3ccc(O)cc3)c([N+](=O)[O-])c2)C1=O", "note": "(stereo unspecified)", "Potency": "25.1 µM (active)"}
